Laboratory results from PMC5540273 (PLoS ONE, 2017).

Legend:
Conditions in all cases: concentration: 1 μM, replicates: in singlicate; n = 1
LOK = test system: T1, LOK
T1 construct: gene STK10

LRRK2 = test system: LRRK2
LTK = test system: LTK
LYN = test system: LYN
LZK = test system: T2, LZK
T2 construct: gene MAP3K13

MAK = test system: MAK
MAP3K15 = test system: MAP3K15
MAP3K1 = test system: MAP3K1
MAP3K2 = test system: MAP3K2
MAP3K3 = test system: MAP3K3
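Also: KINOMEscan kinase panel screen.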

SMILES | %Inh (LOK) [%] | %Inh (LRRK2) [%] | %Inh (LTK) [%] | %Inh (LYN) [%] | %Inh (LZK) [%] | %Inh (MAK) [%] | %Inh (MAP3K15) [%] | %Inh (MAP3K1) [%] | %Inh (MAP3K2) [%] | %Inh (MAP3K3) [%]
COc1cccc(C2=C(Nc3cccc(C(=O)O)c3)C(=O)NC2=O)c1 [SB-390770] | 22 | 27 | 32 | 0 | 0 | 33 | 1 | 25 | 0 | 3
CCCC(=O)Nc1n[nH]c2ncc(-c3cccc4ccccc34)cc12 [SB-642057] | 0 | 0 | 0 | 0 | 0 | 22 | 0 | 7 | 2 | 0
O=C(NCCNc1ccnc(Nc2ccc(F)cc2)n1)Nc1ccc2c(c1)OCO2 [GSK1379882] | 0 | 0 | 0 | 0 | 0 | 30 | 0 | 1 | 0 | 0
CCCNC(=O)Nc1ccc(Oc2ncnc3ccn(C)c23)cc1 | 47 | 0 | 4 | 30 | 22 | 0 | 0 | 31 | 15 | 0
Cc1nnc(-c2ccc3ncn(-c4ccc(S(C)=O)cc4)c3c2)o1 (stereo not shown) | 4 | 0 | 0 | 8 | 0 | 0 | 0 | 16 | 0 | 0
COc1cc(OC)cc(-c2cc3cnc(N)nc3nc2NC(=O)NC(C)(C)C)c1 | 13 | 0 | 0 | 0 | 0 | 0 | 0 | 0 | 0 | 13
COc1cc2ncn(-c3cc(OCc4ccc(S(C)(=O)=O)cc4)c(C(N)=O)s3)c2cc1OC [GW869979] | 20 | 29 | 0 | 26 | 3 | 0 | 0 | 8 | 9 | 0
O=C1NC(=O)C(c2ccccc2)=C1Nc1cccc(O)c1 [SB-390534] | 23 | 0 | 1 | 0 | 0 | 26 | 17 | 0 | 4 | 49
CCS(=O)c1ccc(-c2coc3ccc(-c4nnc(C)o4)cc23)cc1 (stereo not shown) | 17 | 5 | 0 | 0 | 34 | 15 | 0 | 3 | 8 | 20
COc1cccc(C2=C(N(C)c3ccccc3)C(=O)NC2=O)c1 [SB-334865] | 0 | 0 | 0 | 0 | 32 | 24 | 0 | 1 | 4 | 0
COc1ccc(-c2cc3c(C)nc(N)nc3n([C@H]3CC[C@H](O)CC3)c2=O)cn1 | 0 | 0 | 0 | 0 | 0 | 0 | 0 | 0 | 0 | 0
Cc1nc(N(C)[C@H]2CN(C(=O)CC#N)CC[C@H]2C)c2cc[nH]c2n1 | 0 | 0 | 0 | 0 | 0 | 9 | 0 | 10 | 10 | 7
Cn1c(=O)c(F)c(Nc2ccc(I)cc2F)c2c(=O)n(OC[C@H](O)CO)cnc21 | 2 | 0 | 20 | 14 | 0 | 0 | 0 | 0 | 0 | 4
COC(=O)c1c(-c2ccccc2)c2cc(Br)ccc2c(=O)n1Cc1ccc(NC(=O)CCC(=O)O)cc1 | 20 | 4 | 3 | 8 | 4 | 8 | 18 | 12 | 0 | 18
CCC(=O)c1c(-c2ccccc2)c2cc(Cl)ccc2c(=O)n1Cc1cc(S(C)(=O)=O)n(CC(N)=O)n1 | 0 | 8 | 0 | 7 | 0 | 15 | 0 | 0 | 0 | 0
Cc1nnc(-c2ccc(C)c(-c3ccc(C(=O)O)cc3)c2)o1 [GW608005] | 100 | 46 | 0 | 0 | 0 | 19 | 14 | 0 | 0 | 0
CCS(=O)(=O)c1ccc(OC)c(Nc2ncc(-c3ccc(F)cc3)o2)c1.Cl [GW591947] | 0 | 0 | 0 | 0 | 0 | 80 | 0 | 0 | 0 | 0

SMILES | %Inh (LOK) [%] | %Inh (LRRK2) [%] | %Inh (LTK) [%] | %Inh (LYN) [%] | %Inh (LZK) [%] | %Inh (MAK) [%] | %Inh (MAP3K15) [%] | %Inh (MAP3K1) [%] | %Inh (MAP3K2) [%] | %Inh (MAP3K3) [%]
Fc1cccc(CSc2nnc(-c3ccc4c(c3)CCO4)o2)c1 | 9 | 10 | 16 | 19 | 0 | 5 | 15 | 26 | 2 | 2
COc1cc2ncn(-c3cc(OCCCc4ccccc4)c(C(N)=O)s3)c2cc1OC [GSK205189] | 40 | 5 | 0 | 0 | 0 | 4 | 0 | 22 | 0 | 0
Cc1ccc(-c2ccc3c(ccc4sc5c(c43)NC[C@@H](C)N=C5N(C)C)n2)cn1 | 0 | 0 | 0 | 0 | 0 | 17 | 0 | 0 | 0 | 0
COc1cc(Nc2nccc(N3CCC(NC(=O)C(C)c4ccc(Cl)cc4)C3)n2)cc(OC)c1OC (stereo not shown) [GSK1379757] | 0 | 0 | 28 | 0 | 0 | 17 | 0 | 1 | 0 | 0
Nc1nc(N)c2nc(-c3ccccc3)[nH]c2n1 [SKF-12778] | 14 | 18 | 5 | 3 | 0 | 3 | 12 | 9 | 26 | 13
C[C@@H]1CC[C@H](C(=O)NC2CCCCC2)CN1c1cc(-c2ccc3c(N)n[nH]c3c2)nc(N)n1 [GSK2291363] | 0 | 0 | 0 | 0 | 0 | 25 | 0 | 21 | 20 | 0
COc1cc2ncn(-c3cc(OCc4ccncc4)c(C(N)=O)s3)c2cc1OC [GSK336313] | 0 | 0 | 2 | 0 | 0 | 23 | 11 | 25 | 0 | 0
COc1ccc(-n2cnc3c(N)ncnc32)cc1 [SKF-97236] | 0 | 17 | 20 | 0 | 0 | 0 | 13 | 9 | 8 | 8
Cc1ccccc1COc1cc(-n2cnc3cc(Cl)ccc32)sc1C(N)=O [GW813349] | 46 | 82 | 9 | 33 | 0 | 0 | 1 | 32 | 5 | 11
CCn1c(-c2ccoc2)nc2cnccc21 [SB-733887] | 0 | 0 | 1 | 4 | 0 | 18 | 0 | 14 | 3 | 0
COc1cc2ncn(-c3cc(OCc4ccncc4Br)c(C(N)=O)s3)c2cc1OC [GW854278] | 87 | 0 | 7 | 4 | 0 | 2 | 0 | 65 | 20 | 1
CCn1c(-c2nonc2N)nc2ccccc21 [SB-693162/GW549034] | 11 | 83 | 4 | 0 | 55 | 0 | 54 | 46 | 25 | 31
COc1ccc(-c2coc3ccc(-c4nnc(SCc5cccc(C#N)c5)o4)cc23)cc1 | 4 | 0 | 0 | 0 | 9 | 36 | 0 | 7 | 24 | 12
CN1C(=O)C(Nc2cc(Cl)c(O)c(Cl)c2)=C(c2ccc(Cl)cc2)C1=O [SB-404321] | 0 | 0 | 0 | 24 | 6 | 0 | 0 | 0 | 0 | 0
COc1cc2nccc(Nc3cccc(Oc4ccccc4)c3)c2cc1OC.Cl [GW284543] | 0 | 48 | 0 | 0 | 0 | 12 | 0 | 0 | 0 | 0
COc1ccc(Nc2nccc(N3CCC(NS(=O)(=O)c4ccc(NC(C)=O)cc4)C3)n2)cc1 (stereo not shown) [GSK1379729] | 14 | 28 | 8 | 3 | 0 | 30 | 11 | 15 | 0 | 0
COc1cc(Nc2nccc(N3CCC(NC(=O)C4COc5ccccc5O4)C3)n2)cc(OC)c1OC (stereo not shown) [GSK1379761] | 0 | 0 | 38 | 19 | 58 | 44 | 0 | 2 | 10 | 0
